Cruzain inh Det – blocks cruzain activity in presence of Triton detergent | P25779 | AID 1478 | Potency, µM, most hits filed as inhibitors | purified cruzain, Z-FR-AMC fluorescence, 0.01% Triton | hit rate 0.43% among 200,000; note: nearly all actives have a fitted effect of over 40% in size
Target sequence (P25779 123-467 limits assumed): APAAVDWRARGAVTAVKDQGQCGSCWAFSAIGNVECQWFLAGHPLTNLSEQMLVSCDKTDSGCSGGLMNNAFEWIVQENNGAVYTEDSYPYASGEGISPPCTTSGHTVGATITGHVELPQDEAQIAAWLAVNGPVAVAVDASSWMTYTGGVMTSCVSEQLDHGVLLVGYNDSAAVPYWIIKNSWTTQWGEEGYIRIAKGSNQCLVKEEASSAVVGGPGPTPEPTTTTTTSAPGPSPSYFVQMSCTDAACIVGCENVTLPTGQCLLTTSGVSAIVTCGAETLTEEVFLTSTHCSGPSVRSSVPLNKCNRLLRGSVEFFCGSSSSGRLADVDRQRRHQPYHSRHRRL
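Cysteine protease activity tested under reducing, mildly acidic conditions (100 mM sodium acetate pH 5.5, 5 mM DTT) plus 0.01% Triton X-100. Cruzain 1.5 nM; substrate Z-FR-AMC 2 uM; 15 min compound preincubation at room temperature.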
Cruzain inh noDet – blocks cruzain activity in detergent-free assay. hit rate 2.3% among 200,000. purified cruzain, Z-FR-AMC fluorescence, no detergent. Potency, µM, hits mostly inhibitors. AID 1476; note: nearly all actives have a fitted effect of over 40% in size
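Purified cruzain at 1.5 nM, pre-incubated 15 min with compound at room temperature in 100 mM sodium acetate pH 5.5, 5 mM DTT, 0.00005% Triton X-100. Reaction started with 2 uM Z-FR-AMC; AMC fluorescence increase over 60 s gives rate.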
Of the large screens only hits and unclear results are named; the others gave an inactive call; ! = not active in a repeat. Rows were chosen to be rich in hits. Some 2.5% of all compounds tested hit in one or more screens of this group. Calls come from the whole dose curve; as a rule, active = well fitted curve in the direction sought with a large enough effect; inconclusive = small, poorly fitted or top-dose-only effect, or another doubt; inactive = no such curve, though single readings can be large; an effect the other way counts as inactive or inconclusive.

Cc1ccc(CCNC(=O)c2cc3c(s2)-c2ccccc2OC3)cc1	Cruzain inh noDet 13µM
CCC(=O)N1CCc2cc(S(=O)(=O)NCCC(=O)Nc3cccc(SC)c3)ccc21	none
O=C1Nc2c(c(=O)[nH]c(=O)n2-c2ccccc2)C1(NS(=O)(=O)c1ccc(Cl)cc1)C(F)(F)F (configuration not stated)	none
CC1=NN(c2ccccc2)C(=O)/C1=C\c1cc(C)n(-c2ccccc2)c1C	Cruzain inh noDet inconclusive
COc1ccc(-c2csc(N(CCc3ccccc3)C(=O)COc3ccccc3)n2)cc1	Cruzain inh noDet 13µM
O=C(CN1CCN(c2ccccc2)CC1)Nc1ccc2c(c1)CCC2	none
COc1ccc(OC)c(N=c2ssnc2Cl)c1	Cruzain inh noDet inconclusive
Cc1ccc(-c2nnc(SCC(=O)Nc3sc(C)c(C)c3C#N)n2C)cc1	Cruzain inh noDet inconclusive
CCn1c(CN2CCOCC2)nc2cc(NC(=O)c3ccccc3[N+](=O)[O-])ccc21	none
Cc1cccc(NC(=O)c2ccc(-c3ccccc3)s2)c1	none
Cc1nc2c3cccnc3nn2c(C)c1CCC(=O)NCc1ccccc1	none
COc1ccc(C)cc1NC(=O)CC(=O)Nc1ccc2nc3n(c(=O)c2c1)CCCCC3	Cruzain inh noDet inconclusive
COc1ccccc1[C@@H]1C(c2cccc(C)c2)=NN(c2ccccc2)[C@H]1C(=O)N1CCOC1=O	Cruzain inh noDet 16µM
O=C(Nc1nccs1)c1cc2c(s1)-c1ccccc1OC2	Cruzain inh noDet inconclusive
CSc1cccc(NC(=O)c2cccc(N3CCCS3(=O)=O)c2)c1	none
COC(=O)c1ccc(NC(=O)C(=O)NCCc2sc(-c3cccc(F)c3)nc2C)cc1	none
Cc1cc(C)n2nc(CNC(=O)c3cccc(Cl)c3)nc2n1	none
Cc1c(Cl)cccc1NC(=O)c1cnc2sc(N3CCCC3)nn2c1=O	none
CCCCCCCCCCCCCCCC(=O)OCC(COP(=O)(O)O)OC(=O)CCCCCCCCCCCCCCC (configuration not stated)	none
O=C(Nc1ccc(Cl)cc1)Nc1nnc(SCc2ccccc2)s1	Cruzain inh noDet 7.9µM
CS(=O)(=O)N(Cc1ccccc1)c1ccc(C(=O)Nc2cccc(Cl)c2)cc1	none
COc1ccc(C)cc1NC(=O)Nc1ccc(Br)cn1	Cruzain inh noDet 25µM
COc1ccc(-c2c(C#N)c(SCC(=O)Nc3ccc(C)c(C)c3)nc(C)c2C(=O)Nc2ccc(Cl)cc2)cc1	Cruzain inh noDet 6.3µM
O=C(COC(=O)/C=C/c1ccc(Cl)cc1)Nc1ccc2c(c1)OCCO2	none
O=c1oc(Nc2cccc(F)c2)nc2ccccc12	none
Cc1cccc(NC(=O)CSc2nc3ccc(NC(=O)CSc4nnnn4-c4ccccc4)cc3s2)c1C	Cruzain inh noDet inconclusive
O=C(O)/C=C\C(=O)N1Cc2cc3ccccc3nc2C1	none
CCCOc1ccc(-c2cc(C(F)(F)F)c(C#N)c(SCCC(=O)O)n2)cc1	none
CCCC(=O)Nc1nc(C)c(-c2csc(Nc3ccccc3OC)n2)s1	none
Cc1nc(SCC(=O)c2cc3ccccc3oc2=O)c(C#N)c(C)c1C(=O)Nc1ccccc1	Cruzain inh noDet 13µM
CCOc1cccc2sc(NC(=O)c3ccc(S(=O)(=O)N4CCCCC4C)cc3)nc12 (configuration not stated)	none
O=C(CNC(=O)/C(=C\c1ccc(F)cc1)NC(=O)c1ccccc1)OCc1ccccc1	Cruzain inh Det 17.8µM, Cruzain inh noDet inconclusive
C(=N\Nc1nc2ccccc2s1)/c1ccc2c(c1)OCO2	none
CCCCSc1nnc2c(n1)OC(c1ccc(C)s1)Nc1ccccc1-2 (configuration not stated)	none
Cc1cccc(C(=O)Nc2cc(-c3ccccc3F)nn2-c2ccccc2)c1	none
O=C(c1ccc(CSc2nc3ccncc3n2Cc2ccc(F)cc2)cc1)N1CCCCCC1	none
O=C(Nc1ccccc1C(=O)OCc1cc(=O)n2nc(C3CC3)sc2n1)c1cccc(F)c1	none
Cc1ccccc1-c1nnc(SCC(=O)N(C)C2CCCCC2)o1	none
COc1cc(OC)c(NC(=O)CSc2cc(=O)n(C)c3ccc(Cl)cc23)cc1Cl	none
COC(=O)c1cccc(NC2=NS(=O)(=O)c3ccccc32)c1	none
CCN1CCN(c2ncc3c(n2)CCN(Cc2ccccc2C)C3)CC1	none
COc1ccccc1[C@@H]1C(c2ccccc2)=NN(c2ccccc2)[C@H]1C(=O)N1CCOC1=O	Cruzain inh noDet inconclusive
CCN(CC)CCNC(=O)c1c(C)oc2ncnc(N3CCOCC3)c12	none
Cc1ccc(SCC(=O)Nc2cccc(-c3nc4cc(Cl)ccc4o3)c2C)cc1	none
COc1ccc(C(=O)Nc2ccc3oc(-c4cc(Cl)ccc4Cl)nc3c2)cc1Br	none
COc1cccc(N2CCN(C(=O)c3c(C)oc4ncnc(N5CCCCC5)c34)CC2)c1	none
Cc1cc2c(cc1S(=O)(=O)CCC(=O)N1CCN(c3ccccc3)CC1)OCC(=O)N2	none
NC(=NCc1ccccc1)NC(=O)c1nc(Cl)c(N)nc1N	Cruzain inh noDet 14µM!
O=C(CSc1nnc(-c2ccc(F)cc2)o1)c1ccc2c(c1)OCCO2	Cruzain inh noDet 13µM
CCN(CC)C(=O)Cn1c(=O)n(-c2ccc(Cl)cc2)c(=O)c2c3c(sc21)CCC3	none
Cc1ccc(CNC(=O)c2cc3c(s2)-c2ccc(Cl)cc2SC3)cc1	Cruzain inh noDet 12.6µM
O=[N+]([O-])c1cc(S(=O)(=O)C(F)(F)F)ccc1Sc1nc2ccccc2s1	Cruzain inh noDet 25.1µM
CC(/C=C/c1ccc(N(C)C)cc1)=N/N=C1/NC(=O)CC(C(=O)Nc2ccc(Cl)cc2)S1 (configuration not stated)	Cruzain inh noDet inconclusive
COc1ccccc1NS(=O)(=O)c1ccc(N/N=C/c2c(C)nn(-c3ccccc3)c2N2CCCC2)c([N+](=O)[O-])c1	Cruzain inh noDet 3.2µM
O=C(CCc1nc2cccnc2n1-c1ccccc1)Nc1ccc(Cl)c(Cl)c1	none
Cc1ccc(-n2ncc3c(=O)[nH]c(SCC(=O)N4CCOCC4)nc32)cc1	none
COc1ccc(-c2cc(C(=O)O)n(Cc3ccccc3)n2)cc1	none
Cc1occc1C(=O)N=Nc1c(O)[nH]c2ccc(Br)cc12	Cruzain inh noDet 13µM
CCCC(=O)Nc1nnc(SCc2cc(=O)n3ccccc3n2)s1	none
O=C(Nc1ccc(Cl)c(Cl)c1)c1cc(S(=O)(=O)N2CCN(c3cccc(Cl)c3)CC2)ccc1F	Cruzain inh noDet 3.2µM
Cc1cc2nc(/N=C(\N)NC(=O)N3c4ccccc4Sc4ccccc43)nc(C)c2cc1C	Cruzain inh noDet 16µM
CC1CCN(c2oc(-c3cccs3)nc2S(=O)(=O)c2ccc(Cl)cc2)CC1	none
CC1=C(C)CS(=O)N(c2ccc(S(N)(=O)=O)cc2)C1 (configuration not stated)	Cruzain inh Det 16µM, Cruzain inh noDet 16µM
COc1cccc(Cn2c(=O)n(-c3ccc(Br)cc3F)c(=O)c3sc4ccccc4c32)c1	Cruzain inh noDet 13µM
CCCOC(=O)c1ccc(-c2ccc(C=O)o2)cc1	none
N#C/C(=C\c1ccc(-c2ccc([N+](=O)[O-])cc2Br)o1)C(=O)N1CCN(c2ccccc2)CC1	Cruzain inh noDet 12.6µM
Cc1cccc(-n2c(N)cc(=O)nc2SCC(=O)Nc2nnc(C)s2)c1	Cruzain inh Det inconclusive, Cruzain inh noDet 25.1µM
O=S(=O)(Nc1ccc(-c2nc3cccnc3s2)cc1)c1cccs1	Cruzain inh noDet 13µM
O=C(Cn1cc(S(=O)(=O)N2CCN(c3ccccc3F)CC2)c2ccccc2c1=O)Nc1ccc(F)cc1Cl	Cruzain inh noDet inconclusive
COc1cccc(Nc2ncc3nc(-c4cccs4)c(=O)n(Cc4cccs4)c3n2)c1	Cruzain inh noDet 5.01µM
O=C(N/N=C/c1ccc(Br)o1)c1ccc2c(c1)OCCO2	none
O=C(Nc1sc2c(c1-c1nc3ccccc3[nH]1)CCCC2)C1CCCC1	Cruzain inh noDet 13µM
CCC(=O)Nc1ccc(-c2cc(-c3ccccc3)nc(-c3ccc(NC(=O)CC)cc3)n2)cc1	none

Screening results deposited in PubChem BioAssay by National Center for Advancing Translational Sciences (NCATS).
